DT40 TDP1 CPT – growth inhibition of DT40 Tdp1-/-;hTDP1 cells with camptothecin (screen for TDP1 inhibitors); chicken DT40 Tdp1-/-;hTDP1 cells + 20 nM CPT, ATP luminescence, 48 h; Potency, µM (titrated, usually from 46.2 µM), for the others: at the highest dose activity change, negative = growth inhibition, usual class: inhibitors; actives 12% (n = 420,000); AID 686979; further: potency means the concentration at half of the fitted maximal effect; nearly all actives have a fitted effect of over 55% in size
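Cell growth measured by CellTiter-Glo luminescence after a minimum 48 h, 37 C compound exposure with 20 nM CPT in Tdp1-knockout DT40 cells stably expressing hTDP1, seeded 400/well; qHTS titration format.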
DT40 TDP1 no CPT – qHTS for Inhibitors of human tyrosyl-DNA phosphodiesterase 1 (TDP1): qHTS in cells in absence of CPT; actives 15% (n = 420,000); DT40 Tdp1-/- hTDP1 cells, no CPT, ATP luminescence, 48 h; AID 686978, 2013; Potency, µM (highest dose often 46.2 µM), for inactives: at the highest dose activity change, negative = growth inhibition, most hits filed as inhibitors; further: potency means the concentration at half of the fitted maximal effect; nearly all actives have a fitted effect of over 55% in size
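Seeded 400 DT40-hTDP1 cells/well (vehicle DMSO, no 20 nM CPT); pinned compounds; ≥48 hr at 37 °C; CellTiter-Glo luminescence as viability measure.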
IL-1B inflam inh – inflammasome signaling inhibition, IL-1 beta readout. THP-1 LPS/ATP IL-1B secretion, AlphaLISA, 16 h; stronger effect = lower value. AID 743279. actives 4.7% (n = 360,000). activity change, % at 57.5 µM; in the data active means activity change below about -50%; inconclusive means mostly about -30% to -49%
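Secreted IL-1B measured by AlphaLISA bead assay after 16 h compound exposure of THP-1 cells; compounds (final up to 57.5 uM) added 1 h before LPS (250 ng/mL) and ATP (1.25 mM) stimulation; lower signal means less secretion.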
HT1080 IDH1KD tx – toxicity to HT-1080 IDH1 knockdown cells (counter line); AID 686971; actives 2% (n = 360,000); HT-1080 IDH1 knockdown viability, ATP luminescence, 48 h; Potency, µM (series often up to 46.1 µM), for inactives: at the highest dose activity, negative = toxicity, actives largely listed as cytotoxic;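 further: potency means the concentration at half of the fitted maximal effect; 0% = DMSO wells and -100% = cell-free medium wells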
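In this qHTS, HT-1080 cells depleted of IDH1 are exposed for 48 h at 37 °C to compound titrations. Toxicity is scored from CellTiter-Glo luminescence, with DMSO as full viability and medium alone as none.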
HT1080-NT tox – kills 2HG-producing HT-1080-NT fibrosarcoma cells; HT-1080-NT fibrosarcoma viability, CellTiter-Glo ATP luminescence, 48 h; Potency, µM (doses to about 46.1 µM), for inactives: at the highest dose activity, negative = less viability, usual class: cytotoxic; actives 1.6% (n = 360,000);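 further: NT is the 2HG producing partner of a matched IDH1 knockdown line; potency means the concentration at half of the fitted maximal effect; 0% = DMSO-treated cells and -100% = media-only wells without cells; nearly all actives have a fitted effect of over 55% in size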
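750 cells/well, RPMI + 5% FBS; 2 h settle, compound pin-transfer, 48 h at 37 degrees C. CellTiter-Glo 10 min RT, luminescence. Normalized to DMSO and media-only wells.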
* = called active by the depositor; u = inconclusive; x = no result shown. An excerpt weighted towards active compounds, which were near 19% of everything screened. Unless noted, the call rests on the fitted dose curve; in most records, active means well fitted curve in the direction sought with a large enough effect; inconclusive means small, poorly fitted or top-dose-only effect, or another doubt; inactive means no such curve, though single readings can be large; an effect the other way counts as inactive or inconclusive. Unless noted, on the % scale 0 is the no-effect control and ±100 the full control effect.

SMILES | DT40 TDP1 CPT | DT40 TDP1 no CPT | IL-1B inflam inh | HT1080 IDH1KD tx | HT1080-NT tox
COc1ccc(/C=C/c2ccncc2)cc1OC | 7% | -9% | -13 | 6% | 14%
O=C(N/N=C\c1cc(Cl)ccc1O)c1ccc(S(=O)(=O)N2CCCCC2)cc1 | 0.65µM* | 0.73µM* | 62 | 2.3µM* | 7.3µM*
COc1ccc(-c2noc(CCC(=O)Nc3cccc(C(=O)NC4CC4)c3)n2)cc1OC | u | u | -53* | -1% | -1%
NS(=O)(=O)c1cccc(Nc2nc3ccccc3nc2NS(=O)(=O)c2ccc(Cl)cc2)c1 | -23% | -17% | u | 21µM* | 18µM*
O=[N+]([O-])c1ccc(N2CCCCC2)nc1 | 6% | 18% | -2 | 0% | 6%
CN(CC(=O)Nc1cccc(Cl)c1)S(=O)(=O)c1ccc2[nH]c3c(c2c1)CCCC3 | u | 23µM* | x | x | x
CC(C)(C)c1ccc(C(=O)N2CCCN(c3ccc([N+](=O)[O-])cn3)CC2)cc1 | u | 18µM* | 0 | -9% | -1%
O=C1CN(c2ccccc2F)C(=O)CN1c1ccccc1F | -1% | -11% | 5 | 14% | 7%
COc1cc(C(C)=O)ccc1OCC(O)CNCC(O)c1ccccc1 (centres undefined) | u | -18% | u | 8% | 9%
Cc1ccc2cc(CCNS(=O)(=O)c3ccc(Br)cc3)c(=O)[nH]c2c1C | u | 23µM* | -23 | 0% | -22%
N/C(=N\OC(=O)c1ccc(Cl)cc1Cl)c1ccncc1 | -14% | 2% | -23 | -8% | -1%
CCc1ccccc1OCC(=O)Nc1ccc(F)c(S(=O)(=O)N2CCOCC2)c1 | u | u | -28 | 9% | 4%
O[C@@H](CNC[C@H](O)[C@H]1CCc2cc(F)ccc2O1)[C@@H]1CCc2cc(F)ccc2O1 | 6.7µM* | 4.2µM* | x | x | x
CCOC(=O)c1c(C)oc2nc(C)nc(NCC3CCN(Cc4cccc(C)c4)CC3)c12 | 3% | -11% | x | x | x
Cc1cccc(CSc2cccc3cccnc23)c1 | 4.1µM* | 3.7µM* | -110* | u | u
NC(=S)NNC(=O)[C@@H]1CCCC[C@@H]1C(=O)O | -17% | -23% | 19 | -3% | 13%
COc1ccc(-c2csc3ncnc(N4CCN(S(=O)(=O)c5cccc(Br)c5)CC4)c23)cc1 | 23µM* | 9.2µM* | 3 | 0% | 7%
COc1ccnc(Oc2ccccc2)c1C(=O)N/C=N/OCc1ccccc1F | -15% | u | -6 | 1% | -10%
Cc1noc(C)c1C(=O)OCC(=O)Nc1ccc(N2CCOCC2)cc1 | -2% | 0% | 0 | -3% | -6%
Cc1ccc(-c2nc3cc(NS(=O)(=O)c4ccc(C)cc4)ccc3o2)cc1 | 14µM* | u | 15 | u | u
CCOc1ccc(NC(=O)CC2C(=O)OCCN2CC)cc1 (centres undefined) | 8.2µM* | u | x | x | x
CCCc1ccc(S(=O)(=O)N2CCC(c3nnc(-c4cccc(C)c4)o3)CC2)cc1 | 5.2µM* | 4.6µM* | x | x | x
CC(C)CCN(C(=O)CCSc1ccc(F)cc1)c1c(N)n(Cc2ccccc2)c(=O)[nH]c1=O | u | u | -10 | -20% | 0%
CC1=C(C(=O)OCc2ccccc2)C(c2ccc(N(C)C)cc2)NC(=O)N1 (centres undefined) | -23% | -23% | -60* | -8% | -19%
COc1cccc(CN(C)C(=O)Cc2ccc(OC)c(S(=O)(=O)N3CCOCC3)c2)c1 | -19% | -30% | -6 | 3% | 1%
CCOc1ccccc1NC(=O)Cn1c(=O)n(-c2ccc(C)c(C)c2)c(=O)c2c(C)c(C(=O)N(C)C)sc21 | -23% | -25% | x | x | x

High-throughput results deposited in PubChem BioAssay by National Center for Advancing Translational Sciences (NCATS).
